# This is a sample that favours compounds with a hit; in the whole collection about 8.6% have one here.
# LASV entry inh: inhibitors of Lassa virus binding or entry into cells. Lassa virus pseudotyped entry inhibition, cell-based qHTS. Potency, µM (doses to about 49.2 µM), for inactives: top-dose activity change, negative = inhibition, usual class: inhibitors. 18,000 tested, 4.1% active. AID 720533
# MARV entry inh: inhibitors of Marburg virus binding or entry into cells | Marburg virus pseudotype entry/binding inhibition, cell-based | Potency, µM (highest dose often 49.2 µM), for inactives: top-dose activity change, negative = inhibition, actives largely listed as inhibitors | 18,000 tested, 6.5% active
# An asterisk follows results filed as active; ? = inconclusive; . = no result shown; ! = repeats disagree; [ ] = another dose, or the depositor's remark. The call rests on the fitted dose curve; tested in HEK293 cells. On the % scale 0 is the no-effect control and ±100 the full control effect; potency means the concentration at half of the fitted maximal effect.
SMILES,LASV entry inh,MARV entry inh
CCCCC(C=O)NC(=O)C(CC(C)C)NC(=O)OCc1ccccc1 (centres undefined),-13%,?
CC[C@H]1OC(=O)C[C@@H](O)[C@H](C)[C@@H](O[C@@H]2O[C@H](C)[C@@H](O[C@H]3C[C@@](C)(O)[C@@H](O)[C@H](C)O3)[C@H](N(C)C)[C@H]2O)[C@@H](CC=O)C[C@@H](C)C(=O)/C=C/C(C)=C/[C@@H]1CO[C@@H]1O[C@H](C)[C@@H](O)[C@@H](OC)[C@H]1OC,1%,-20%
O=C(O)Cc1ccc(O)c(O)c1,-18%,8%
COc1ccccc1CNc1nc(-c2ccccc2CN(C)C)nc2ccccc12,?,11µM*
COC(=O)N[C@@H](c1cccc(C)c1)[C@]1(C(=O)OC)CCCC1=O,11%[8.59 µM],?
CC(=O)OC1C[C@@]2(C)C(c3ccoc3)OC(=O)C3O[C@@]32[C@]2(C)C(OC(C)=O)CC3C(C)(C)C(OC(C)=O)CC(OC(C)=O)[C@@]3(C)C12 (some centres undefined),7%,2%
CO[C@H]1C=CO[C@@]2(C)Oc3c(C)c(O)c4c(O)c(c(/C=N/N5CCN(C6CCCC6)CC5)c(O)c4c3C2=O)NC(=O)/C(C)=C\C=C[C@H](C)[C@H](O)[C@@H](C)[C@@H](O)[C@@H](C)[C@H](OC(C)=O)[C@@H]1C,?,-18%
Nc1c2ccccc2nc2ccccc12 (tested in a mixture with another compound),-7%,7.1µM*
Clc1ccc(Cn2c(CN3CCCC3)nc3ccccc32)cc1,4%[17.8 µM],-18%[17.8 µM]
COc1cc(Nc2ncc(-c3ccccc3)o2)cc(OC)c1,110%,58%
NS(=O)(=O)c1ccc(-c2ccc3c(NC(=O)C4CC4)n[nH]c3c2)cc1,-3%,-14%
O=C1Nc2ccccc2C1=C1CCc2cc(O)ccc21,.,-21%
O=C1NCCN1CCN1CCC(c2cn(-c3ccc(F)cc3)c3ccc(Cl)cc23)CC1,22µM*,11µM*
CCN(CC)C(=O)N[C@H]1C[C@@H]2c3cccc4[nH]cc(c34)C[C@H]2N(C)C1,-8%,5%
C=CCCN1C=C(C(=O)OCC)C(c2ccccc2)NC1=O (centres undefined),34%[8.59 µM],?
COC(=O)C1=C(C)N(Cc2ccccc2)C(=NCc2ccccc2)NC1c1ccccc1 (centres undefined),29%[8.59 µM],?
COc1cccc(-c2cc3c(c(OC)c2)OCCN(Cc2ccccc2O)C3)n1,5.6µM*,-21%
CN(C)CCCc1cc(C(=O)Nc2ccc(-c3ccncc3)cc2)ccc1O,35µM*!,6.3µM*
CN(C)[C@H](Cc1ccccc1)c1ccccc1,-1%,2%
COc1ccc2ncn(-c3cc(OC(C)c4ccccc4C(F)(F)F)c(C(N)=O)s3)c2c1 (centres undefined),?,0.89µM*
C=CCOC(=O)N[C@H](C(C(=O)OC)=C(C)NCc1ccccc1)c1cccc(C(F)(F)F)c1,31%[8.59 µM],3%[8.59 µM]
CC(=O)OC[C@H]1O[C@H](C#Cc2ccc(C(C)(C)C)cc2)C=C[C@H]1OC(C)=O,-26%[8.59 µM],?
CC(=O)Nc1cccc(C#Cc2cncnc2Nc2ccc(OCc3cccc(F)c3)c(Cl)c2)c1,.,13µM*
O=C(NCC1CC1)c1ccc(-c2cccc(C(=O)NC3CC3)c2)cc1,36%,36%
Cc1c2ccncc2c(C)c2c1[nH]c1ccccc12,0%[17.8 µM],4.5µM*
SMILES,LASV entry inh,MARV entry inh
COc1ccc(-c2nc3c(c4c2C[C@H](c2ccccc2)OC4)CN(C(=O)N[C@@H](C)C(=O)OC(C)C)CC3)c(C)c1,1%[8.59 µM],?
CCCCC/C=C/C=C1/C(=O)C=C[C@@H]1C/C=C\CCCC(=O)O,16µM*!,?
C[C@@H]1O[C@@H](O[C@H]2C[C@@H](O)[C@]3(CO)[C@@H]4C(CC[C@]3(O)C2)[C@@]2(O)CC[C@H](C3=CC(=O)OC3)[C@@]2(C)C[C@H]4O)[C@H](O)[C@H](O)[C@H]1O (some centres undefined),0.32µM*,?
CC(Nc1oc(-c2ccccc2)nc1C(C)(C)C)c1ccccc1 (centres undefined),.,-5%[8.59 µM]
C[C@H]1CC[C@@H]2[C@@H](C)[C@H]3[C@H](C[C@H]4[C@@H]5CC=C6C[C@@H](O[C@]7(O[C@H]8O[C@@H](C)[C@@H](O)[C@@H](O)[C@@H]8O)C[C@@H](O[C@@H]8O[C@H](CO)[C@@H](O)[C@H](O)[C@@H]8O)[C@@H](O)[C@H](CO)O7)CC[C@]6(C)[C@H]5CC[C@@]34C)N2C1,14%[17.8 µM],4%[17.8 µM]
CC=C(C)C(=O)O[C@H]1C(C)=C2[C@@H]3OC(=O)[C@@](C)(O)[C@@]3(O)[C@@H](OC(=O)CCC)C[C@](C)(OC(C)=O)[C@@H]2[C@@H]1OC(=O)CCCCCCC,40µM*,40µM*
C=C[C@@]1(C)CCC=C2C(=O)CCC[C@H]21,-27%[8.59 µM],?
Nc1nc(Cl)nc2c1ncn2C1OC(CO)C(O)C1F (centres undefined),2.5µM*,2.8µM*
CC(=O)[C@]12C[C@@H]3CCCN(C(=O)N[C@@H]1c1ccccc1)[C@@H]32,-7%[8.59 µM],0%[8.59 µM]
CC[C@@H](c1ccccc1)n1c(=O)n2n(c1=O)[C@H]1[C@H](O)[C@@H]3O[C@H]3C(=NOCc3ccccc3)[C@H]1CC2,6%[8.59 µM],?
C=CCNC(=O)[C@H]1C=C(OC)C(=O)C[C@H]2c3ccccc3C[C@]12C,4%[8.59 µM],-22%[8.59 µM]
Cc1cc2c(c(=O)o1)[C@H]1O[C@](c3ccsc3)(Cc3ccccc31)O2,1%[8.59 µM],10%[8.59 µM]
O=S1(=O)CC(N2CC=CC2)CN1CCc1ccccc1 (centres undefined),18%,20%
OCCOCCN1CCN(C2=Nc3ccccc3Sc3ccccc32)CC1,-24%,-10%
COc1cccc2c1C(=O)c1c(O)c3c(c(O)c1C2=O)C[C@@](O)(C(=O)CO)C[C@@H]3O[C@H]1C[C@H](N)[C@H](O)[C@H](C)O1,20µM*!,0.28µM*!
CN(C)Cc1ccccc1-c1ccc2ncnc(NCc3cccs3)c2c1,-5%,8.9µM*
C[C@@H]1CC[C@H]2C(=O)O[C@@H](Cc3ccccc3)CN2[C@@H]1c1ccc(Br)cc1,12%[8.59 µM],7%[8.59 µM]
COC1=C(C(=O)c2ccccc2)C(=O)[C@@]2(CC=C(C)C)C[C@@H]([S+](=O)([O-])c3ccccc3)C(C)(C)[C@@]1(CC=C(C)C)C2=O,.,-17%[8.59 µM]
CC(C)C[C@@H](/C=C/S(C)(=O)=O)NC(=O)[C@H](CC(C)C)NC(=O)[C@H](CC(C)C)NC(=O)OCc1ccccc1,1.1µM*,?
COc1cc(CC(=O)OCC2=C[C@H]3[C@@H]4C(C)(C)[C@]4(OC(C)=O)[C@H](OC(=O)Cc4ccccc4)[C@@H](C)[C@]3(O)[C@@H]3C=C(C)C(=O)[C@@]3(O)C2)ccc1O,13µM*,?
CCOC(=O)C1CCCCN1C(=O)c1ccc(-n2cc(NC(=O)c3cccnc3)cn2)cc1 (centres undefined),0%,-14%
NC(=NC1C2CC3CC(C2)CC1C3)Nc1ccc(I)cc1 (centres undefined),8.9µM*,11µM*
CCCCCCCc1cc2ccccc2c2c(C(=O)OC)cc(C(=O)OC)n12,-12%[8.59 µM],25%[8.59 µM]
CC[C@H]1C[C@@H]2C[C@H]3c4[nH]c5ccc(OC)cc5c4CCN(C2)[C@@H]13,-11%,28µM*
COc1cc(OC)c2ccc(=O)oc2c1C(CCN1CCOCC1)c1ccc(N(C)C)cc1 (centres undefined),6%,-11%
SMILES,LASV entry inh,MARV entry inh
COc1cc(C(=S)N2CCOCC2)cc(OC)c1OC,-9%,-3%
CN1C[C@H](CNC(=O)OCc2ccccc2)C[C@@H]2c3cccc4c3c(cn4C)C[C@H]21,?,14µM*!
COc1cc(NCCCC(C)N)c2ncccc2c1 (centres undefined),10µM*,8.9µM*
COc1cccc(CN2c3ccc(Br)cc3C(O)CS2(=O)=O)c1 (centres undefined),-19%,-14%
C#CCNC(=O)[C@H]1C=C(OC)C(=O)C[C@H](c2ccccc2)[C@H]1C,-18%[8.59 µM],8%[8.59 µM]
CCc1nn2ncccc2c1-c1ccnc(NC2CC2)n1,.,-14%
C[C@@H]1C=CCC(=O)N[C@@H](c2ccc3ccccc3c2)[C@H](C)C=CCC(=O)N[C@@H]1c1ccc2ccccc2c1,-2%[8.59 µM],?
CC(C)=CCCC(C)=CCON=C1C[C@@H](O)[C@@H](O)[C@@H]2[C@H]3C(=O)N(C[C@@H]4CCCO4)C(=O)[C@@H]3CC[C@H]12,-17%[8.59 µM],22%[8.59 µM]
CCN(CC)CCO[C@H]1CC[C@@]2(C)C(=CC[C@@H]3[C@@H]2CC[C@]2(C)C(=O)CC[C@@H]32)C1,9%,-7%
Cc1ccc(CN2CC(N3CCN(C(=O)c4ccco4)CC3)CS2(=O)=O)cc1 (centres undefined),13%,27%
